72 compounds from PubChem BioAssay AID455 (Sanford-Burnham Center for Chemical Genomics, 2006) can be followed below.

Out of some 10,000 compounds screened, about 20 (0.2%) were called active. This excerpt belongs to a sample that is enriched for actives. Unmarked numbers belong to inactive results.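 The calls were made as follows: active = a compound raising TNF-alpha-driven VCAM-1 surface staining, with its hit status upheld on visual or statistical review; inactive = the rest, including hits rejected on review.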

A short description of the assay: boosters of cytokine-driven VCAM-1 levels – cell-based, plate reader, pooled HUVEC, TNFa stimulus (AID 455).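 As to augmentation: 0% = TNFa plus DMSO wells and 100% = a visually confirmed top hit.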 The note with it: HUVEC TNFa-induced VCAM-1 immunofluorescence; hits give high values, 100% set by best visually verified hit,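 tested at 5 µM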.
`CCCC(=O)NCCc1cc2c(C)ccc(C)c2[nH]c1=O`: the augmentation result is “inactive”.
For `O=c1oc2c3c4c(cc2s1)CCCN4CCC3`, the augmentation result is “inactive”.
Regarding `O=C(NCCCn1ccnc1)c1cnn2c1NC(c1ccccc1)CC2C(F)(F)F` (configuration not stated), the augmentation entry was “inactive”.
Take `COc1cccc(-n2c(C)nc3c(cnn3-c3ccc(Cl)cc3)c2=O)c1`: the augmentation entry was “inactive”.
As for `CCOC(=O)c1ccccc1NC(=O)CSc1nc2c(c(=O)n(C)c(=O)n2C)n1C`, the entry is “inactive”; as for `CC(=O)c1cccc(NC(=O)N2C3CCC2CC(O)(c2cccnc2)C3)c1` (configuration not stated), “inactive”.
Take `CCOc1ccccc1N1CC(O)=C(c2nc3ccccc3s2)C1=N`: the augmentation entry was “inactive”.
On to `CCOC(=O)Cc1cc(=O)n2[nH]c(C)c(-c3ccc(OC)cc3)c2n1`, for which the augmentation entry is “inactive”.
As to `COC(=O)Cc1cc(=O)[nH]c(Nc2nc3ccccc3o2)n1`, the augmentation result was “inactive”.
`Cc1nc2cc(NC(=O)N3c4ccccc4CC3C)ccc2o1` (configuration not stated): the augmentation entry was “inactive”.
Take `Cc1cc(=O)n2nc(N3CCCC(C(=O)N4CCc5ccccc54)C3)sc2n1` (configuration not stated): the augmentation entry is “inactive”.
Consider `O=C(Nc1ccccc1-c1nc2ccccc2o1)c1ccc2c(c1)OCCO2`, for which the augmentation entry was “inactive”.
For the compound `O=C(CSc1nnc(-c2ccncc2)o1)Oc1ccccc1`, the augmentation entry was “inactive”.
As for `CCc1ccccc1NC(=O)C(CC)Sc1nc2cc3c(cc2c(=O)n1Cc1ccco1)OCO3` (configuration not stated), the entry is “inactive”; as for `O=C(CSc1nnc2scc(-c3ccccc3)n12)N1CCN(Cc2ccccc2)CC1`, “inactive”.
Take `COc1ccc(S(=O)(=O)Nc2ccc(F)c(Cl)c2)cc1OC`: the augmentation is 70.4% (active).
On to `Cc1ccc(C)c(CSc2nnc(CCN)o2)c1`, for which the augmentation entry was “inactive”.
Consider `CCN(CC)c1ccc2cc(-c3nc4ccccc4[nH]3)c(=O)oc2c1`, for which the augmentation was 100% (active).
`COc1cc2c(cc1OC)-c1cc(OCc3cccnc3)nc(=O)n1CC2`: the augmentation entry is “inactive”.
For `COc1cccc(NC(=O)N(CCCN2CCOCC2)C(C)c2cc3cccc(OC)c3o2)c1` (configuration not stated), the augmentation entry is “inactive”.
As for `CC1/C(=N/O)C(CN(C)C)C2CC1C2(C)C` (configuration not stated), the augmentation result is “inactive”.
Regarding `Cc1ccc(O)c(-c2cc3ccccc3[nH]2)c1`, the augmentation result is “inactive”.
As to `O=C1C2CCCN2C(c2ccc(Cl)cc2)N1c1nccs1` (configuration not stated), the augmentation entry was “inactive”.
For `CN(C)c1cccc(C(=O)OCC(=O)NCc2ccco2)c1`, the augmentation entry was “inactive”.
In the case of `O=c1c2[nH]c3ccccc3c2ncn1CCCn1ccnc1`, the augmentation entry is “inactive”.
For the compound `O=C(Nc1ccc2c(c1)OCO2)N1CCN(c2ncccn2)CC1`, the augmentation result was “inactive”.
Take `c1ccc(CN2C3=NCCCN3c3ccccc32)cc1`: the augmentation result is “inactive”.
Consider `O=C(O)c1ccc2c3c(ncnc13)-c1ccccc1C2=O`, for which the augmentation entry is “inactive”.
For `Cc1cc2c(=O)n(CC(=O)N3CCN(c4ccccc4)CC3)cnc2s1`, the augmentation result was “inactive”.
As for `O=C(NC1CCCCCC1)c1cc(S(=O)(=O)N2CCC3(CC2)OCCO3)ccc1F`, the entry is “inactive”; as for `COC(=O)c1ccc(Cl)c(NC(C)=O)c1`, 82.8% (active).
Take `COc1ccc(S(=O)(=O)Nc2ccc(F)c(F)c2)cc1Cl`: the augmentation result is “inactive”.
Take `CN(C)c1ccc(CNn2cnnc2)cc1`: the augmentation entry was “inactive”.
`CC(C)C(=O)N1CCN(c2nc(-c3ccccc3)c3c(c2C#N)CCCC3)CC1`: the augmentation result is “inactive”.
Take `CCOc1ccccc1C(=O)NC(C)c1ccc2c(c1)OCO2` (configuration not stated): the augmentation result is “inactive”.
Take `O=C(Nc1ccc2nc(-c3cccs3)[nH]c2c1)c1ccco1`: the augmentation is 72.4% (active).
For the compound `Cc1c(Cl)cccc1N1C(=O)c2ccccc2C1=O`, the augmentation result is “inactive”.
As to `O=C(CCN1C(=O)COc2ccccc21)NCCN1CCN(c2cccc(Cl)c2)CC1`, the augmentation entry was “inactive”.
For the compound `CCOc1cc(C2NC(=O)N(C)C(C)=C2C(=O)OC)cc(Br)c1O` (configuration not stated), the augmentation result was “inactive”.
With `CCC(C)(C)n1nnnc1C(c1ccc(OC)c(OC)c1)N1CCN(c2ccc(F)cc2)CC1` (configuration not stated), the augmentation entry is “inactive”.
In the case of `O=C(NCCN1CCOCC1)NC1(C(F)(F)F)Oc2ccc(Cl)cc2O1` (configuration not stated), the augmentation result is “inactive”.
Take `Cc1cc(C)c2c(n1)nn1c(C3CC3)cc(C(F)(F)F)nc21`: the augmentation result is “inactive”.
Regarding `CCCC(=O)Nc1cc(C)c2c(=O)oc3ccccc3c2n1`, the augmentation entry is “inactive”.
Consider `CN(CCNC(=O)c1ccc(N2CCCC2=O)cc1)CCc1ccccc1`, for which the augmentation entry was “inactive”.
On to `CC1(C)Cc2ccccc2C(N)=C1C#N`, for which the augmentation entry was “inactive”.
In the case of `CCOc1ccc(NC(=O)CCN2CCN(c3ccccc3)CC2)cc1`, the augmentation result is “inactive”.
As for `CN(C)c1ccc(/C=C/c2ccncc2)cc1`, the figure is 42.9% (active).
Take `CC(C)N=c1cc2n(-c3ccc(Cl)cc3)c3ccccc3nc-2cc1Nc1ccc(Cl)cc1`: the augmentation is 74% (active).
As for `O=C1c2ccccc2C(Nc2ccc3nc(-c4cccnc4)[nH]c3c2)N1Cc1ccco1` (configuration not stated), the augmentation result was “inactive”.
Consider `CN(C)c1ccc(C=Nc2ccc(N(C)C)cc2)cc1`, for which the augmentation entry was “inactive”.
With `COc1cccc(NC(=O)N2CCC(N3CCCCC3)CC2)c1`, the augmentation result is “inactive”.
Take `CCCCOc1ccc(CSc2n[nH]c(C)n2)cc1`: the augmentation result was “inactive”.
Consider `Cn1cccc1-c1nc2ccc(NC(=O)c3ccco3)cc2[nH]1`, for which the augmentation is 65.1%.
With `CC(=O)c1ccccc1Oc1nc(CN2CCOCC2)nc2scc(-c3cccs3)c12`, the augmentation result is “inactive”.
Turning to `Cc1nn(-c2ccccc2)c2c1C(c1c(C)[nH]c(C#N)c1C)C(C#N)=C(N)O2` (configuration not stated), the augmentation entry is “inactive”.
The result for `O=c1c2[nH]c3ccc(Cl)cc3c2ncn1Cc1ccccn1` reads 100% (active).
In the case of `COc1ccc(OC)c(NC(=O)C2C3CC4OC(=O)C2C4C3)c1` (configuration not stated), the augmentation result was “inactive”.
For the compound `CCOc1ccc(OCC)c(NC(=O)CCCN2C(=O)c3cccnc3C2=O)c1`, the augmentation entry is “inactive”.
As for `COc1cccc(C2C(C(=O)c3cccs3)=C(O)C(=O)N2CCCn2ccnc2)c1OC` (configuration not stated), the entry is “inactive”; as for `CCOC(=O)c1cc(CC)sc1NC(=O)COC`, “inactive”; as for `CC(=O)Nc1ccc(N2CCN(Cc3ccccc3F)CC2)cc1`, “inactive”.
The result for `CC1CCN(C(=O)c2ccc(C(=O)N3CCC(C)CC3)cc2)CC1` reads “inactive”.
The result for `O=c1cc(C(F)F)oc2c1ccc1ccccc12` reads 97% (active); that for `Cc1ccn2cc(CCNC(=O)CC(C)(C)C)nc2c1`, “inactive”.
As to `CCOc1ccc(NC(=O)CSc2nccn2C)cc1`, the augmentation result was “inactive”.
The result for `Oc1cccc(C=NCc2ccccc2)c1O` reads 61.8% (active); that for `COc1ccccc1CN1CC(C(=O)N2CCN(c3ccc(F)cc3)CC2)CC1=O` (configuration not stated), “inactive”.
Consider `COc1ccc(CCN2C(=O)CC(N3CCN(S(=O)(=O)c4ccccc4)CC3)C2=O)cc1` (configuration not stated), for which the augmentation entry is “inactive”.
With `Cc1noc(C)c1COc1cccc(C(=O)Oc2ccc3c(c2)OCO3)c1`, the augmentation entry was “inactive”.
Turning to `COc1ccc(N2CCN(CCNS(=O)(=O)c3cccc4nsnc34)CC2)cc1`, the augmentation entry was “inactive”.
Take `COc1ccc(Cn2c(CCCO)nc3ccccc32)cc1OC`: the augmentation result is “inactive”.
Regarding `CCOc1ccc(N(C(C)=O)C2C=CS(=O)(=O)C2)cc1` (configuration not stated), the augmentation entry was “inactive”.
